The nature of assay [1]: A549 cell viability effects, profiling panel, calcein-AM fluorescence, 48 h, basal (AID 1162). The conditions noted are these: higher = more signal.
The nature of assay [2]: adipocyte viability effects, profiling panel, cell-based, 3T3-L1 adipocytes, calcein-AM fluorescence, 48 h, basal (AID 1163). Particulars: 3T3-L1 adipocytes viability, higher = more signal.
Assay [3] in a line: HepG2 cell viability effects, profiling panel, calcein-AM fluorescence, 48 h, basal (AID 1164). Particulars: higher = more signal.
A short description of assay [4]: MM1S cell viability effects, profiling panel, calcein-AM fluorescence, 48 h, basal (AID 1165).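 Also: viability of MM1S multiple myeloma cells under basal unstimulated conditions.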 Particulars: higher = more signal.
Assay [5] in a line: basal RPMI8226 viability, no added stimulus, profiling panel, cell-based, calcein-AM fluorescence, 48 h, PK04 Diversity Set (AID 1166).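 Also: cells grown under basal conditions without added stimulus.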 Particulars: RPMI8226 myeloma viability, higher = more signal.
The nature of assay [6]: basal HepG2 mitochondrial membrane potential changes, profiling panel, cell-based, JC-1 fluorescence, 24 h, 100 nL compound (AID 1167). Particulars: higher = more signal.
Assay [7] can be described thus: basal 3T3-L1 adipocyte mitochondrial potential changes, profiling panel, cell-based, JC-1 fluorescence, 3T3-L1 adipocytes, 24 h, 100 nL compound (AID 1168). Particulars: JC-1 mitochondrial fluorescence, higher = more signal, called active from +8 up or from −8 down.
Assay [8] in a line: basal RPMI8226 mitochondrial membrane potential changes, profiling panel, cell-based, JC-1 fluorescence, 24 h, 100 nL compound (AID 1169). Particulars: RPMI8226 myeloma, JC-1 mitochondrial potential fluorescence, higher = more signal.
Assay [9] in a line: basal MM1S mitochondrial membrane potential changes, profiling panel, cell-based, JC-1 fluorescence, 24 h, 100 nL compound (AID 1170). Particulars: higher = more signal.
A short description of assay [10]: A549 lung cancer cell viability effects, profiling panel, resazurin fluorescence, 24 h, PK04 Diversity Set (AID 1171). The conditions noted are these: higher = more signal, called active from +8 up or from −8 down. Background: Alamar Blue is a resazurin reagent that responds to reducing activity.

Calls of active or inactive are those of the source.
Also: test concentration not given here.

With `NC(=O)[C@H]1[C@@H]2C(=O)O[C@@H](c3ccccc3)[C@@H](c3ccccc3)N2[C@@H](c2ccc(O)cc2)[C@]12C(=O)Nc1ccc(C#CC3=CCCCC3)cc12`, the z-score in assay [1] is -1.8; in assay [2], 0.741; in assay [3], -3.91; in [4], -3.33; in assay [5], -4.54; in [6], -3.68. The z-score in assay [7] was -2.09 (inactive); in [8] it was -1.16; in [9], -1.32; in assay [10] it was -0.3 (inactive).

On to `COC(=O)[C@@]1(Cc2ccc(OC)cc2)[C@H]2c3cc(C(=O)N4CCCC4)n(Cc4ccc(OC(F)(F)F)cc4)c3C[C@H]2CN1C(=O)c1ccccc1`, for which the z-score was -0.77 in [1]; -0.25 in [2]; -0.871 in [3]; -0.889 in assay [4]; -2.45 in [5]; 0.225 in assay [6]. The z-score in assay [7] is -0.621 (inactive); in assay [8] it was -0.638; in [9] it was -1.58; in [10] it was -0.995 (inactive).

With `CN(C)C(=O)[C@@]1(Cc2ccccc2N=[N+]=[N-])N=C(c2ccc(OCCCO)cc2)O[C@H]1c1ccccc1`, the z-score in [1] is -1.85; in assay [2] it was 0.574; in [3], -0.954; in assay [4], -2.99; in assay [5], -3.67; in assay [6], 0.517. Further, the z-score in assay [7] is 0.0738 (inactive); in assay [8], -1.25; in assay [9], -1.67; in assay [10], -2.2 (inactive).

Regarding `CN1C(=O)C2C=CC(C(O)c3cc(C(F)(F)F)cc(C(F)(F)F)c3)N(Nc3ccccc3)C2C1=O` (stereo not given), the z-score in [1] was -1.53; in assay [2] it was -1.36; in assay [3], -0.78; in assay [4] it was -0.239; in [5], -0.683; in [6], -1.09. Also, the z-score in [7] was -0.551 (inactive); in [8] it was -0.222; in [9] it was 0.333; in [10] it was 0.672 (inactive).

As for `C=C[C@@H](OC)[C@H](OC(=O)Nc1ccc(OC)cc1)c1ccc(OC)c(O)c1`, the z-score in [1] is -0.464; in assay [2], 0.605; in [3] it was -0.192; in [4] it was -0.0794; in [5] it was 1.05; in assay [6], -0.733. For the same molecule, the z-score in assay [7] is 0.141 (inactive); in [8], 0.616; in assay [9], 0.454; in assay [10] it was 0.376 (inactive).

Turning to `CCCCCN1CC=CC23O[C@@H]4C=CCOC(=O)[C@@H]4[C@H]2C(=O)N(CCO)[C@@H]3C1=O` (stereo not given in full), the z-score in assay [1] was -0.479; in assay [2], -0.609; in [3], 0.0249; in assay [4] it was 0.687; in assay [5], -0.285; in [6], -0.607. Besides, the z-score in assay [7] is 0.561 (inactive); in assay [8], 0.174; in assay [9], -0.15; in [10] it was -0.0273 (inactive).

Regarding `COC(=O)C(CC#Cc1ccc2c(c1)[C@]1(C(=O)N2)[C@H](c2ccc(OCCO)cc2)N2[C@H](c3ccccc3)[C@H](c3ccccc3)OC(=O)[C@H]2[C@@H]1C(=O)N1CCN(c2ncccn2)CC1)C(=O)OC`, the z-score in assay [1] was -0.824; in assay [2], -0.661; in assay [3], 0.228; in assay [4], -0.966; in assay [5] it was -3.72; in assay [6], -1.01. Also, the z-score is 0.525 (inactive) in assay [7], -1 in assay [8], -1.55 in assay [9] and 0.352 (inactive) in assay [10].

For the molecule `NC(=O)[C@@H]1[C@H]2C(=O)O[C@H](c3ccccc3)[C@H](c3ccccc3)N2[C@H](c2ccc(OCCO)cc2)[C@@]12C(=O)Nc1ccc(C#CCCO)cc12`, the z-score is -0.0173 in assay [1]; -0.387 in assay [2]; 1.17 in [3]; -0.929 in [4]; 0.698 in assay [5]; -0.704 in assay [6]. For the same molecule, the z-score in assay [7] was -0.391 (inactive); in assay [8] it was -0.323; in assay [9] it was -0.939; in assay [10], -0.65 (inactive).

As for `O=C1C[C@@](C(=O)NCC(F)(F)F)(c2ccc([N+](=O)[O-])cc2)[C@@H](c2ccc(CO)cc2)N1CC12CC3CC(CC(C3)C1)C2`, the z-score in [1] was -1.8; in [2] it was 1.4; in assay [3], -1.57; in assay [4] it was -2.72; in assay [5], -4.39; in [6], -1.09. The z-score in assay [7] is -1.29 (inactive); in assay [8], -1.04; in [9], -0.0442; in [10] it was -2.08 (inactive).

On to `[N-]=[N+]=NCc1ccccc1C[C@@]1(C(=O)N2CCCCC2)N=C(c2ccc(OCCCO)cc2)O[C@@H]1c1ccccc1CN=[N+]=[N-]`, for which the z-score is -0.683 in [1]; -0.819 in assay [2]; 0.036 in assay [3]; -1.39 in [4]; -3.57 in [5]; -0.357 in assay [6]. Besides, the z-score in assay [7] was -0.639 (inactive); in [8] it was -1.17; in assay [9] it was -1.64; in assay [10], 0.742 (inactive).

Take `COC(=O)[C@@]1(Cc2ccccc2CN=[N+]=[N-])N=C(c2ccc(OCCCO)cc2)O[C@H]1c1ccccc1CN=[N+]=[N-]`: the z-score in assay [1] was -3.82; in assay [2], 0.522; in assay [3], -5.01; in [4], -3.56; in [5] it was -3.89; in assay [6], -0.86. Moreover, the z-score in assay [7] is -1.38 (inactive); in [8], -1.07; in assay [9] it was -2.09; in assay [10], -2.82 (inactive).

In the case of `C=CCNC(=O)[C@H]1[C@@H]2C(=O)O[C@@H](c3ccccc3)[C@@H](c3ccccc3)N2[C@@H](c2ccc(OCCO)cc2)[C@]12C(=O)N(C(=O)OCCOC)c1ccc(C#Cc3ccc(OC)cc3)cc12`, the z-score in [1] was -0.394; in [2] it was 1.44; in [3], -0.652; in assay [4], -0.303; in assay [5], -1.2; in assay [6] it was -1.22. Also, the z-score was 3.09 (inactive) in assay [7], -0.904 in [8], -0.529 in assay [9] and 0.0724 (inactive) in assay [10].

For `COCCOC(=O)N1C(=O)[C@@]2(c3cc(C#Cc4ccc(OC)cc4)ccc31)[C@H](C(=O)NC[C@H](O)c1ccccc1)[C@H]1C(=O)O[C@H](c3ccccc3)[C@H](c3ccccc3)N1[C@@H]2c1ccc(OCCO)cc1`, the z-score in [1] was -0.953; in assay [2] it was 0.55; in assay [3], -1.1; in assay [4], -0.915; in [5], -1.47; in [6] it was -1.97. Also, the z-score was 2.35 (inactive) in assay [7], -0.66 in assay [8], -1.78 in [9] and 1.32 (inactive) in [10].

On to `CCCCCCCCCCC(O)C1C=CC2C(=O)N(c3ccccc3)C(=O)C2N1Nc1ccccc1F` (stereo not given), for which the z-score in assay [1] is 0.059; in assay [2], -0.849; in assay [3] it was -0.016; in [4], -0.598; in [5], -0.105; in assay [6], -0.777. In addition, the z-score was -0.45 (inactive) in [7], -0.415 in assay [8], -0.193 in assay [9] and 0.162 (inactive) in assay [10].

As for `C=C(C)C1CCC(C(O)C2C=CC3C(=O)N(C)C(=O)C3N2Nc2cc(OC)c(OC)c(OC)c2)CC1` (stereo not given), the z-score in assay [1] is -1.13; in assay [2] it was -1; in assay [3] it was -0.273; in assay [4], -0.989; in assay [5], -0.0317; in assay [6], -0.648. The z-score is -0.696 (inactive) in [7], -0.354 in assay [8], -0.549 in [9] and -0.404 (inactive) in assay [10].

Values taken from PubChem BioAssay.
